Data on 40 compounds can be found in PubChem BioAssay (Tox21).

Inconclusive results are not listed. A number with no mark means an inactive call. Activity calls are given as the source filed them. The call rests on the fitted dose curve; in most records, active means well fitted cell-killing curve with a large enough effect in the repeat runs; inconclusive means weak or mixed curves, or effect the other way; inactive means flat fitted curve, though single readings scatter.
On the % scale 0 is the no-effect control and ±100 the full control effect; potency means the concentration at half of the fitted maximal effect.

The assay is described as follows: qHTS RealTime-Glo MT Cell Viability Assay in HEK293 cells - 8 hour (AID 1224887). Further: nearly all actives have a fitted effect of over 50% in size. On activity change, negative = cytotoxicity: top concentration of the series differs between compounds. Particulars: RealTime-Glo luminescence; series mostly up to 76.8 µM; activity change, negative = cytotoxicity: at the top concentration. The text has this: U.S. Tox21 Program National Center for Advancing Translational Sciences [NCATS] NIH Chemical Genomics Center [NCGC] U.S. Environmental Protection Agency [EPA] National Institutes of Environmental Health Sciences [NIEHS] National Toxicology Program [NTP] U.S. Food and Drug Administration [FDA] Tox21 Assay Overview: Measure of cell viability is critical in the cell-base assay. Analysis of cell viability is necessary for the characterization of cell responses to cytotoxic drugs and environmental stress. A RealTime-Glo MT Cell Viability Assay to monitor cell viability in real time of continues cell culture during 40 hours of compound treatment was used to screen Tox21 10K library compounds in Hek293 cells. The RealTime-Glo MT Cell Viability Assay is a nonlytic, homogeneous, bioluminescent method to measure cell viability in real time using a simple, plate-based method. The assay involves adding NanoLuc luciferase and a cell-permeant prosubstrate to cells in culture. Viable cells reduce the proprietary prosubstrate to generate a substrate for NanoLuc luciferase. This substrate diffuses from cells into the surrounding culture medium, where it is rapidly used by the NanoLuc Enzyme to produce a luminescent signal. The signal correlates with the number of viable cells, making the assay well suited for cytotoxicity studies.
Tox21 Assay Protocol Summary: The mixture of Hek293 cell suspension and reagents were dispensed at 600cells/6 ul/well in 1536-well tissue culture treated black solid bottom plates using a Multidrop dispenser. After the assay plates were incubated at a 37 C/5% CO2 incubator for 5 hours, 23 nL of compounds dissolved in DMSO, positive and negative controls was transferred to the assay plate by a pintool work station. The plates were incubated at 37 C for 40 hours. The luminescence intensity were measured at 0h, 8h, 16h, 24h, 32h and 40h time points using ViewLux plate reader during compound treatment.
(Quantitative high-throughput screening tests each substance at several concentrations.)
As for `CCOc1ccc(C(=O)OCCN(CC)CC)cc1`, the “activity change, negative = cytotoxicity” value is 15.4% [at 35.3 µM].

Regarding `O=C(c1ccccc1)C1CCCCC1`, the “activity change, negative = cytotoxicity” value was -13.4%.

As for `CCCCOCCOCCOCCCC`, the “activity change, negative = cytotoxicity” value was 0.393%.

For the compound `CCC(C)C1CCCCC1=O` (stereo not given), the “activity change, negative = cytotoxicity” value is 6.31%.

Turning to `C=C1CC[C@H]2C[C@@H]1C2(C)C`, the “activity change, negative = cytotoxicity” value is 4.18%.

`CCCCCCCCCCCCCC=O`: the activity change, negative = cytotoxicity is 2.94% [at 6.97 µM].

On to `CC/C=C\CC/C=C/CO`, for which the “activity change, negative = cytotoxicity” value is 1.19%.

`C=CCOCC(CC)(CO)COCC=C`: the “activity change, negative = cytotoxicity” value was 4.2%.

On to `CC(=O)OCC(=O)[C@@]1(O)CCC2C3CCC4=CC(=O)CC[C@]4(C)C3[C@@H](O)C[C@@]21C` (stereo not given in full), for which the “activity change, negative = cytotoxicity” value is 0.93% [at 35.3 µM].

Take `Nc1c2c(nc3ccccc13)CCCC2O` (stereo not given): the “activity change, negative = cytotoxicity” value is -3.11% [at 35.3 µM].

In the case of `O=Cc1cccc([N+](=O)[O-])c1`, the “activity change, negative = cytotoxicity” value is 0.644%.

Take `CCn1ccnc1CC1COc2ccccc2O1` (stereo not given): the “activity change, negative = cytotoxicity” value was -3.95% [at 35.3 µM].

For the compound `NC(=O)c1cn(Cc2c(F)cccc2F)nn1`, the “activity change, negative = cytotoxicity” value is -0.404% [at 35.3 µM].

As for `C/C=C(\C)C#N`, the “activity change, negative = cytotoxicity” value was -1.86%.

Consider `CC(C)NCC(O)c1ccc(NS(C)(=O)=O)cc1` (stereo not given), for which the “activity change, negative = cytotoxicity” value was 10.2%.

Consider `CCCCNC(=O)NCCCC`, for which the “activity change, negative = cytotoxicity” value was 0.502%.

For the compound `COc1c(N2C[C@@H]3CCCN[C@@H]3C2)c(F)cc2c(=O)c(C(=O)O)cn(C3CC3)c12`, the “activity change, negative = cytotoxicity” value is 3.05% [at 35.3 µM].

On to `CC(C)(O)C(=O)c1ccccc1`, for which the “activity change, negative = cytotoxicity” value is -1.63%.

Turning to `COc1ccc(CCN(C)CCCC(C#N)(c2cc(OC)c(OC)c(OC)c2)C(C)C)cc1OC` (stereo not given), the Potency is 21.3 µM (active).

`CN1CCC(=C2c3ccccc3CC(=O)c3sccc32)CC1`: the “activity change, negative = cytotoxicity” value is -8.69% [at 35.3 µM].

For the compound `CCOC(=O)c1cccc(N)c1`, the “activity change, negative = cytotoxicity” value was 0.956% [at 35.3 µM].

As for `CC(C)(C)c1nnc(NS(=O)(=O)c2ccccc2)s1`, the “activity change, negative = cytotoxicity” value is 5.83% [at 35.3 µM].

For `Oc1ccc(C2CNCCc3c2cc(O)c(O)c3Cl)cc1` (stereo not given), the “activity change, negative = cytotoxicity” value is -2.67% [at 35.3 µM].

With `CCCCCCCCCCCCCCCCC`, the “activity change, negative = cytotoxicity” value is 0.758%.

Consider `CC(C[N+](C)(C)C)OC(N)=O` (stereo not given), for which the “activity change, negative = cytotoxicity” value was 3.17% [at 35.3 µM].

For `COCCc1ccc(OCC(O)CNC(C)C)cc1` (stereo not given), the Potency entry is “inactive”.

As for `NC(=O)COCCN1CCN(C(c2ccccc2)c2ccc(Cl)cc2)CC1` (stereo not given), the “activity change, negative = cytotoxicity” value is 15.3% [at 35.3 µM].

As to `CCCCCCCCCCCCN(CCCCCCCCCCCC)CCCCCCCCCCCC`, the “activity change, negative = cytotoxicity” value is -4.38%.

Turning to `CC1(C)CO[C@@H](CC(=O)O)CN1`, the “activity change, negative = cytotoxicity” value is 3.59% [at 35.3 µM].

As for `Cc1cc2c(cc1S(N)(=O)=O)S(=O)(=O)CCC2`, the “activity change, negative = cytotoxicity” value is 2.84% [at 35.3 µM].

As for `C=COCC1CCC(CO)CC1` (stereo not given), the “activity change, negative = cytotoxicity” value is 5.15%.

On to `CCOC(C)(C)C`, for which the “activity change, negative = cytotoxicity” value is 6.94%.

In the case of `O=C1CCCC(=O)C1`, the “activity change, negative = cytotoxicity” value was 5.85%.

Regarding `CCn1nc(C(=O)O)c(=O)c2cc3c(cc21)OCO3`, the “activity change, negative = cytotoxicity” value was 1.21% [at 35.3 µM].

Turning to `CN(C(=O)c1c(O)c2ccccc2n(C)c1=O)c1ccccc1`, the “activity change, negative = cytotoxicity” value was 7.32% [at 35.3 µM].

`OCCOc1ccc(OCCO)cc1`: the “activity change, negative = cytotoxicity” value was 9.74%.

`NS(=O)(=O)c1cc(C(=O)O)cc(N2CCCC2)c1Oc1ccccc1`: the “activity change, negative = cytotoxicity” value was -8.86% [at 35.3 µM].

As to `COC(=O)c1ccc(C)cc1C1=NC(C)(C(C)C)C(=O)N1` (stereo not given), the “activity change, negative = cytotoxicity” value is 8.51%.

As to `CC(C)CNCC(C)C`, the “activity change, negative = cytotoxicity” value is 1.99%.

Take `C[C@H]1C[C@@H](O)CC(C)(C)C1`: the “activity change, negative = cytotoxicity” value was -1.76%.
